Drawing on PubChem BioAssay, this text covers z-score and composite z-score for 5 molecules.

Test [1] in a line: compound effects on lung adenocarcinoma cell viability – A549, calcein-AM fluorescence, 48 h, basal, profiling panel (AID 1162). Note: test concentration not given here. The following applies: higher = more signal.
A short description of test [2]: compound effects on differentiated 3T3-L1 adipocyte viability – cell-based, 3T3-L1 adipocytes, calcein-AM fluorescence, 48 h, basal, profiling panel (AID 1163). Note: test concentration not given here. The following applies: 3T3-L1 adipocytes viability, higher = more signal.
A short description of test [3]: compound effects on hepatocellular carcinoma cell viability – HepG2, calcein-AM fluorescence, 48 h, basal, profiling panel (AID 1164). Note: test concentration not given here. As to conditions: higher = more signal.
Test [4] can be described thus: compound effects on multiple myeloma cell viability – MM1S, calcein-AM fluorescence, 48 h, basal, profiling panel (AID 1165).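 Note: viability of MM1S multiple myeloma cells under basal unstimulated conditions; test concentration not given here.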 The following applies: higher = more signal.
Test [5] is described as follows: calcein-AM signal in unstimulated myeloma cells – cell-based, calcein-AM fluorescence, 48 h, PK04 Diversity Set, profiling panel (AID 1166).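 Note: cells grown under basal conditions without added stimulus; test concentration not given here.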 As to conditions: RPMI8226 myeloma viability, higher = more signal.
Test [6] in a line: JC-1 mitochondrial signal, unstimulated HepG2 cells – cell-based, JC-1 fluorescence, 24 h, 100 nL compound, profiling panel (AID 1167). Note: test concentration not given here. As to conditions: HepG2 mitochondrial potential, higher = more signal.
The nature of test [7]: JC-1 mitochondrial signal, unstimulated adipocytes – cell-based, JC-1 fluorescence, 3T3-L1 adipocytes, 24 h, 100 nL compound, profiling panel (AID 1168). Note: test concentration not given here. As to conditions: JC-1 mitochondrial fluorescence, higher = more signal, called active from +8 up or from −8 down.
A short description of test [8]: JC-1 mitochondrial signal, unstimulated myeloma cells – cell-based, JC-1 fluorescence, RPMI8226, 24 h, 100 nL compound, profiling panel (AID 1169). Note: test concentration not given here. As to conditions: JC-1 mitochondrial potential fluorescence, higher = more signal.
Test [9] in a line: JC-1 mitochondrial signal, unstimulated MM1S myeloma – cell-based, JC-1 fluorescence, 24 h, 100 nL compound, profiling panel (AID 1170). Note: test concentration not given here. As to conditions: MM1S mitochondrial potential, higher = more signal.
Test [10] in a line: resazurin metabolic signal in A549 cells – cell-based, resazurin fluorescence, 24 h, PK04 Diversity Set, profiling panel (AID 1171). Note: test concentration not given here. The following applies: A549 viability, higher = more signal, called active from +8 up or from −8 down.
Test [11] can be described thus: resazurin metabolic signal in HepG2 cells – cell-based, resazurin fluorescence, 24 h, PK04 Diversity Set, profiling panel (AID 1172). Note: test concentration not given here. The following applies: HepG2 viability, higher = more signal. In general terms: Resazurin is reduced to fluorescent resorufin, in cell work by metabolically active cells.
A short description of test [12]: budding yeast growth changes without added modifier – OD600, strain BY4716, 24 h, basal condition, primary screen (AID 1173). The following applies: S. cerevisiae BY4716 growth, OD600, 24 h; higher = more signal, called active from +8 up or from −8 down.
Test [13] can be described thus: viability profiling in MM1S myeloma cells – cell-based, resazurin fluorescence, basal, 24 h, PK04 Diversity Set, profiling panel (AID 1174). Note: test concentration not given here. As to conditions: higher = more signal, called active from +8 up or from −8 down.
Test [14] deals with Dihydroorotate dehydrogenase (quinone), mitochondrial (Plasmodium falciparum (isolate 3D7)) (UniProt Q08210). The experiment in a line: inhibition of P. falciparum DHODH – biochemical, C-terminal His tag, absorbance 600 nm, primary screen (AID 1175).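 Note: recombinant parasite enzyme with a five histidine tag at its C terminus; test concentration not given here.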 The following applies: PfDHODH enzyme, DCIP absorbance 600 nm; higher = more signal, called active from +8 up or from −8 down.
The nature of test [15]: growth modulation of vineyard yeast isolate – strain RM11-1a, OD600, basal, 24 h, primary screen (AID 1177).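 Note: cultures grown under basal conditions with no added stressor; test concentration not given here.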 The following applies: S. cerevisiae RM11-1a growth, OD600, 24 h; higher = more signal, called active from +8 up or from −8 down.
Test [16] is described as follows: growth of efflux-deficient E. coli DRC39 – strain DRC39, OD650, 24 h, E. coli filamentation inducers, primary screen (AID 1178).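 Note: growth measured as culture turbidity by optical density at 650 nm; test concentration not given here.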 As to conditions: E. coli DRC39 acrAB, higher = more signal, called active from +8 up or from −8 down.
Test [17] in a line: growth of efflux-deficient E. coli DRC39 – strain DRC39, OD650, 48 h, E. coli filamentation inducers, primary screen (AID 1179).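 Note: screen aims at cell division blockers that make cells filament.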 As to conditions: E. coli DRC39 delta-acrAB growth, higher = more signal, called active from +8 up or from −8 down.
Test [18] is described as follows: viability profiling in RPMI8226 myeloma cells – cell-based, resazurin fluorescence, basal, 24 h, PK04 Diversity Set, profiling panel (AID 1180).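 Note: RPMI8826 multiple myeloma cell line at 5000 cells per well; test concentration not given here.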 As to conditions: higher = more signal.
The target in test [19] is E3 ubiquitin-protein ligase XIAP (Homo sapiens) (UniProt P98170). The test can be described thus: small molecules binding XIAP protein – biophysical, small-molecule microarray, fluorescence 635 nm, primary screen (AID 1181).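 Note: score merges 667 nm emission and signal to noise over triplicate slides.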 As to conditions: higher = more signal.

Active and inactive are the calls of the source.

Sequence of E3 ubiquitin-protein ligase XIAP (Homo sapiens) (P98170 whole entry, looked up): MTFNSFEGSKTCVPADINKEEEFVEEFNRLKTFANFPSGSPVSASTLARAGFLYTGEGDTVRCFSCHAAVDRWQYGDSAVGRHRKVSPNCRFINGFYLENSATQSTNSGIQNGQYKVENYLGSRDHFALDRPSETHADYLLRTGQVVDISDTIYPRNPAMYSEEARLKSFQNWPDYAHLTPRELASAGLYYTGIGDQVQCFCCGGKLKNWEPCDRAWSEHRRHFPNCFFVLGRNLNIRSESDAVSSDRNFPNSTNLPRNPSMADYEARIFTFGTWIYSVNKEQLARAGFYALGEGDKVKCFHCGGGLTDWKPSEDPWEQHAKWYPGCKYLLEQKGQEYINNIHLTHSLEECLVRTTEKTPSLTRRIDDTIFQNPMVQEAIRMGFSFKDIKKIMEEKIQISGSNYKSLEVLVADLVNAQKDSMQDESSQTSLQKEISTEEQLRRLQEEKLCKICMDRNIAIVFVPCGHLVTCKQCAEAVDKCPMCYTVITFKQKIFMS
Sequence of Dihydroorotate dehydrogenase (quinone), mitochondrial (Plasmodium falciparum (isolate 3D7)) (Q08210 whole entry, looked up): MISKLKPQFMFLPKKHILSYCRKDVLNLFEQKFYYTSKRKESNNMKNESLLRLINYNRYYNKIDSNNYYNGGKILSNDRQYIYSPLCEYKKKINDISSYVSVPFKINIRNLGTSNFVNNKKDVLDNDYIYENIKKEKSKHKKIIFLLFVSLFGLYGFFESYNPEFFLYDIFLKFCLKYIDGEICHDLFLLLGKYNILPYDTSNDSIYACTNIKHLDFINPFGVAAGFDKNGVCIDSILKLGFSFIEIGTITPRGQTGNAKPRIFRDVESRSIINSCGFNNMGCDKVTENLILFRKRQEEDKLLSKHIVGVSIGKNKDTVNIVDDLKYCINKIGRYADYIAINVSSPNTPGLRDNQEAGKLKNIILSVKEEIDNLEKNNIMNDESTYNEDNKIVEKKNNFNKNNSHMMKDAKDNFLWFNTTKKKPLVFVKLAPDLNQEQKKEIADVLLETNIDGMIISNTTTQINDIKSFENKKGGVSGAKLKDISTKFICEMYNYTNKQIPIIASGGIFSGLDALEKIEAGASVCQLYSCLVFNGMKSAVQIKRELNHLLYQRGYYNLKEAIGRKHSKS

As to `NC(=O)NCC#Cc1ccc2c(c1)[C@]1(C(=O)N2)[C@H](C(=O)N2CCCCCCC2)[C@H]2C(=O)O[C@H](c3ccccc3)[C@H](c3ccccc3)N2[C@@H]1c1ccccc1OCCO`, the z-score was -0.21 in test [1]; 1.36 in test [2]; -0.0395 in test [3]; -2.48 in [4]; -0.583 in test [5]; -1.25 in [6]. In addition, the z-score in test [7] is 1.03 (inactive); in test [8], -0.56; in [9] it was -0.693; in test [10], 1.28 (inactive); in [11], 0.237; in test [12] it was -0.643 (inactive). In addition, the z-score in test [13] was 1.4 (inactive); in test [15], 0.827 (inactive); in test [16], 0.218 (inactive); in [17], 0.125 (inactive); in [18], 1.13. In addition, the composite z-score was -0.121 (inactive) in test [14] and 0.306 in [19].

On to `C=C(COC)/C(=C/C[C@@H](OC(C)=O)c1cccc(OCCO)c1)c1cc(C(=O)OC)ccc1OC`, for which the z-score in test [1] was 1.1; in test [2], -0.412; in [3], 0.409; in [4], -1.29; in test [5], 0.0922; in test [6], 3.3. Further, the z-score in [7] is 1.2 (inactive); in [8] it was 0.127; in test [9] it was -0.466; in test [10], 1.49 (inactive); in test [11], 1.21; in test [12], -1.57 (inactive). In addition, the z-score in test [13] is 0.49 (inactive); in [15], -0.489 (inactive); in test [16], 2.1 (inactive); in [17], 1.47 (inactive); in [18] it was 0.938. In addition, the figures for the composite z-score in test [14] and in [19] were -0.733 (inactive) and 0.155, respectively.

`O=C1O[C@@H](c2ccccc2)[C@@H](c2ccccc2)N2[C@@H](c3ccccc3OCCO)[C@]3(C(=O)Nc4ccc(C#CC5=CCCCC5)cc43)[C@@H](C(=O)O)[C@H]12`: the z-score was -1 in test [1]; 1.61 in [2]; -0.992 in test [3]; -3.39 in [4]; -4.65 in test [5]; -3.81 in test [6]. Further, the z-score is 4.74 (inactive) in test [7]; -1.07 in [8]; -0.999 in test [9]; 0.289 (inactive) in test [10]; 0.172 in [11]; -0.5 (inactive) in test [12]. The z-score was -2.81 (inactive) in test [13]; 3.46 (inactive) in [15]; 0.175 (inactive) in test [16]; 0.45 (inactive) in test [17]; -5.59 in test [18]. Moreover, the composite z-score was -4.84 (inactive) in [14] and 0.105 in test [19].

In the case of `CC/C=C/C(=O)N(C[C@@H]1CCCO1)[C@@H]1CC(C(=O)NCCO)=C[C@H](Oc2c(I)cc(CO)cc2OC)[C@H]1O`, the z-score in test [1] is 1.65; in test [2], 0.407; in [3] it was 0.362; in test [4], 0.0808; in test [5] it was 0.587; in [6] it was 2.48. Besides, the z-score in test [7] is 1.32 (inactive); in test [8] it was -0.0319; in test [9], 0.265; in [10], 1.07 (inactive); in test [11], 1.42; in test [12], -2.91 (inactive). In addition, the z-score in [13] was 1.08 (inactive); in test [15], -2.02 (inactive); in test [16] it was 2.39 (inactive); in test [17], 1.03 (inactive); in test [18], 0.209. In addition, the composite z-score in test [14] is -0.288 (inactive); in [19] it was -0.117.

In the case of `CC(C)CN1C(=O)[C@@]2(Cc3ccccc31)c1ccccc1C(=O)N(C1CCCCC1)[C@H]2c1ccc(CO)cc1`, the z-score in [1] is 0.572; in test [2] it was 1.86; in test [3], 0.502; in test [4], 0.845; in [5], -0.0832; in [6] it was -0.178. Besides, the z-score in test [7] was 0.938 (inactive); in test [8], -0.6; in test [9], 0.00808; in test [10] it was 0.148 (inactive); in [11], 0.0515; in [12], -1.91 (inactive). The z-score is 1.05 (inactive) in test [13]; -1.12 (inactive) in [15]; 0.164 (inactive) in test [16]; 0.464 (inactive) in test [17]; 1.21 in test [18]. Also, the composite z-score was -2.88 (inactive) in test [14] and 0.377 in test [19].
